For 25 molecules, growth results are on record in PubChem BioAssay (NCI).

About 83,000 compounds went through this panel and 20% of them were active in at least one assay; those are over-represented in the sample as a whole.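 Step 1: grow cells in 96-well plates. Step 2: add test compound at a single concentration. Step 3: incubate 48 h. Step 4: record percent growth.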 Active and inactive are the calls of the source. Rule for the calls: active = growth percent below 10; inactive = the rest.

The test relates to HL-60(TB) leukemia. Put plainly: NCI-60 one-dose screen, 48 h (100 = growth as untreated, 0 = no growth, -100 = all killed). As to conditions: 10 µM unless noted.
Take `CN(C)CCCN1c2nc3ccccc3cc2Sc2cc3ccccc3nc21`: the growth is 43.9% (inactive).

As to `COc1cc(OC)c2c(=O)c(O)c(-c3ccccc3)oc2c1`, the growth was 53.4% (inactive).

Take `O=C1CSC(c2ccccc2)N1c1ccccc1` (stereo not given): the growth is 99.7% (inactive).

Consider `COc1ccc(/C=C2\N=C(Nc3ccccc3)N(NC(=O)c3ccccn3)C2=O)cc1`, for which the growth is 97.7% (inactive).

Consider `CCOC(=O)c1sc2nc(-c3cccc(O)c3)nc(N3CCOCC3)c2c1C`, for which the growth is 78.3% (inactive).

For `COc1cc(C2Cc3ncccc3-c3[nH]c(=O)c4cccnc4c32)cc(OC)c1OC` (stereo not given), the growth was -2.08% (active).

On to `O=c1[nH]c(=O)n(C2CC(O)C(CO)O2)cc1CO` (stereo not given), for which the growth was 107% (inactive).

Regarding `COc1ccc2[nH]c(=O)c3c4ccccc4cn3c2c1`, the growth is -28.4% (active).

Take `N=C(N)c1ccc(-c2ccc(-c3ccc(-c4cccs4)s3)s2)cc1`: the growth was 100% (inactive).

Take `c1cnc2n[nH]c(Nc3ncnc4c3sc3ncccc34)c2c1`: the growth was 96.8% (inactive).

In the case of `Cc1nc(Nc2ccc(F)c(Cl)c2)sc1C(=O)O`, the growth was 11.6% (inactive).

In the case of `Oc1c(I)cc(I)cc1CN(Cc1ccccn1)Cc1ccccn1`, the growth was 2.58% (active).

With `CCC(CC)n1c(C)cc(=O)n1C(CC)CC`, the growth was 88% (inactive).

Take `COc1ccc(-c2nnc(COc3ccc(NC(=O)Nc4cccc(C(F)(F)F)c4)cc3F)o2)cc1`: the growth was 4.03% (active).

For `O=C1C(Cl)C(c2ccccc2Cl)N1n1cnnc1` (stereo not given), the growth was 109% (inactive).

`Cc1n(Cc2ccc3ccccc3c2)c2ccccc2[n+]1Cc1ccc2ccccc2c1`: the growth was -60.3% (active).

For `CCOC(=O)C1=C(C(F)(F)F)NC(=O)NC1CN1C(=O)c2ccccc2C1=O` (stereo not given), the growth was 46.2% (inactive).

In the case of `CC(C)c1ccc(S(=O)(=O)NC(=O)NC2CCCC2)cc1`, the growth was 90.8% (inactive).

Consider `COc1ccccc1NC(=O)COc1ccc(/C=C2/Oc3cc4occc4c(OC)c3C2=O)cc1OC`, for which the growth is 87.5% (inactive).

As for `Cc1ccc2nc(/C(C#N)=C(/CCCO)NC(Cc3ccccc3)C(=O)OCc3ccccc3)[nH]c(=O)c2c1` (stereo not given), the growth was 122% (inactive).

Regarding `O=C(CN1C(=O)S/C(=C\C(Cl)=C\c2ccccc2)C1=O)NC1CCS(=O)(=O)C1` (stereo not given), the growth was 18.6% (inactive).

Turning to `CC/C=C\C[C@H](O)C/C=C1/C(=O)C=C[C@@H]1C/C=C\CCCCO`, the growth is 36.4% (inactive).

As for `O=C(Nc1cccc(-n2cc(-c3ccncc3)c(-c3cc(O)cc(Cl)c3)n2)c1)Nc1ccc(Cl)c(Cl)c1`, the growth is -23.4% (active).

With `c1ccc(CN2C(c3ccccc3)=Nc3ccccc3C2c2c[nH]c3ccccc23)cc1` (stereo not given), the growth is 19.6% (inactive).

As for `CC1=C2CC/C(C)=C/CC[C@]3(C)O[C@H]3CC/C(C)=C/[C@H]2OC1`, the growth was 86.5% (inactive).
